Measurements as given in PubChem BioAssay (NCI).
The panel holds about 83,000 compounds, 20% with a hit somewhere; the sample as a whole holds those more often.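 Percent growth is the endpoint: 0 to 100 indicates growth inhibition (40 means 60% inhibition), 0 means no net growth, and negative values indicate cell death.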 Unmarked numbers belong to inactive results. The source made the active and inactive calls. Rule for the calls: active = growth percent below 10; inactive = the rest.

Each molecule was assayed on MDA-MB-468 breast (assay: NCI-60 one-dose screen, 48 h (100 = growth as untreated, 0 = no growth, -100 = all killed)). Settings: 10 µM unless noted.
Molecule `OC1CCCN(Cc2ccccc2)C1` (centres undefined) has a growth of 103%.
`CCC(CCNc1cc(OC)cc2cccnc12)CN1C(=O)c2ccccc2C1=O` (centres undefined) was tested, and the growth was 7.31% (active).
`O=C(Nn1c2c(sc1=NCc1ccccc1)C(=O)c1ccccc1C2=O)c1cc2ccc1CCc1ccc(cc1)CC2` showed a growth of 80%.
`COc1cc(/C=C/C(=O)/C=C/c2cc(OC)c3c(c2OC)OCO3)c(OC)c2c1OCO2` showed a growth of 23.1%.
